SMN2 splice enh: qHTS Assay for Enhancers of SMN2 Splice Variant Expression; HEK293 SMN2-luciferase splicing reporter, luminescence, 30-36 h; Potency, µM (top dose mostly 46.1 µM), most hits filed as activators; actives 2.8% (n = 210,000); also: nearly all actives have a fitted effect of over 55% in size
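qHTS luciferase splicing reporter: luminescence rises when SMN2 exon 7 is included in transfected HEK293 cells. Compound exposure lasted 30-36 h at 37C, with 4.5 mM final sodium butyrate as control, followed by a ONE-Glo read.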
NPC1 promoter act: qHTS Assay for NPC1 Promoter Activators; Potency, µM (titrated, usually from 9.22 µM), hits mostly activators; AID 485313, 2010; actives 2.4% (n = 320,000); Huh7 NPC1 promoter luciferase reporter, 24 h; also: nearly all actives have a fitted effect of over 60% in size
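Huh7 reporter cells (NPC1 promoter driving luciferase) are dosed with compound for 24 h at 37 °C, 5% CO2; luciferase detection reagent is then added and luminescence measured after 10 min at ambient temperature.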
ELG1 genotoxic: qHTS screen for small molecules that induce genotoxicity in human embryonic kidney (HEK293T) cells expressing luciferase-tagged ELG1; HEK293T ELG1-luciferase reporter, luminescence, 16 h; Potency, µM (series often up to 46 µM), usual class: activators; actives 1.3% (n = 330,000); AID 504466, 2011; also: nearly all actives have a fitted effect of over 60% in size
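Genotoxicity was scored as increased ELG1-luciferase reporter signal, measured by ONE-Glo luminescence (30 min, room temperature). Compound or vehicle exposure of the HEK293T reporter cells lasted 16 hr at 37°C.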
Rab9 prom act: qHTS Assay for Rab9 Promoter Activators | Huh7 Rab9 promoter-luciferase reporter, luminescence, 24 h | Potency, µM (top dose mostly 9.22 µM), most hits filed as activators | actives 2.8% (n = 320,000) | AID 485297, 2010; also: nearly all actives have a fitted effect of over 60% in size
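Using Huh7 cells stably transfected with Rab9 promoter–luciferase, compounds were incubated 24 h at 37 °C, 5% CO2; luciferase luminescence was read 10 min after reagent addition.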
FLuc counter: qHTS profiling assay for firefly luciferase inhibitor/activator using purifed enzyme and Km concentrations of substrates (counterscreen for miR-21 project) | Luciferin 4-monooxygenase (Photinus pyralis), P08659 | purified FLuc, Km substrates, luminescence inhibition | Potency, µM (series often up to 57.5 µM), hits mostly inhibitors | actives 6.9% (n = 360,000); also: nearly all actives have a fitted effect of over 55% in size
Target sequence (P08659 whole entry, looked up): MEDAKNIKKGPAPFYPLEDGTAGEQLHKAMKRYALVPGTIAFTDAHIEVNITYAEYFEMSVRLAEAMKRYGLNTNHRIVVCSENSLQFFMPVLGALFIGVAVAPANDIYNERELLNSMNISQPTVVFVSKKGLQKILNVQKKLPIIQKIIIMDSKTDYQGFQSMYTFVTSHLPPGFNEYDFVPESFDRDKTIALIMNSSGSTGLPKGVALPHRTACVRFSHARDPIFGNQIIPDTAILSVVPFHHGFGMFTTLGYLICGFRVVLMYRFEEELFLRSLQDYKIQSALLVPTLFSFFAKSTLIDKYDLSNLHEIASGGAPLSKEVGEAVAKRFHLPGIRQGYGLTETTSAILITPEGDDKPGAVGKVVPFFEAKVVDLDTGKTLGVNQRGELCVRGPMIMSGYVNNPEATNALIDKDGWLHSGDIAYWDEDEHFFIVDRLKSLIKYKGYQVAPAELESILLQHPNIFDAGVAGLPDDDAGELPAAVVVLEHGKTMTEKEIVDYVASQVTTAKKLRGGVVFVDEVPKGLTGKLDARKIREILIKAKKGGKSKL
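Purified P. pyralis luciferase (10nM final) with 10uM D-luciferin and 10uM ATP (Km levels) in 50mM Tris acetate pH 7.5, 10mM Mg acetate, 0.01% Tween-20, 0.05% BSA; qHTS 6-point titration, ~60 µM downward; luminescence read.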
Luc counter: Counterscreen for Luciferase (Kinase-Glo TM) Inhibition | Luciferin 4-monooxygenase (Photuris pensylvanica), Q27757 | Kinase-Glo luciferase, ATP luminescence, 8 min | Potency, µM (highest dose often 38.3 µM), most hits filed as inhibitors | actives 0.28% (n = 200,000) | AID 1379, 2008; also: nearly all actives have a fitted effect of over 60% in size
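Inhibition of Kinase-Glo luciferase light generation was assessed at 10 uM ATP in pH 7.2 imidazole buffer, with luminescence measured after eight minutes at ambient temperature.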
Numbers stand for hits; – = inactive; ? = inconclusive; · = no result shown; ! = a repeat was not active; [ ] = remark or other dose. This is a sample that favours compounds with a hit; in the whole collection about 7.5% have one here. Calls follow the shape of the dose curve; as a rule, active = well fitted curve in the direction sought with a large enough effect; inconclusive = small, poorly fitted or top-dose-only effect, or another doubt; inactive = no such curve, though single readings can be large; an effect the other way counts as inactive or inconclusive.

SMILES	SMN2 splice enh	NPC1 promoter act	ELG1 genotoxic	Rab9 prom act	FLuc counter	Luc counter
Cc1cc(C(=O)O)ccc1-c1ccc(CO)o1	–	–	–	–	27µM	–
Cc1cc(C(=O)COC(=O)c2ccccc2O)c(C)n1CC1CCCO1 (stereo not drawn)	·	–	–	–	0.085µM	·
CN(C)/C=N/c1ncc(C(=O)c2ccc3ccccc3c2)s1	–	–	–	?	23.9µM	–
COc1ccc(Cl)cc1NC(=O)c1cc(-c2ccccc2O)n[nH]1	–	–	–	–	–	–
COc1ccccc1-c1cc(-c2cc(Cl)ccc2O)n[nH]1	–	–	–	–	–	–
O=C(/C=C/c1ccccc1Cl)Nc1cccc(O)c1	?	?	?	?	1.1µM	–
Cc1ccc2c(COC(=O)C3=COCCO3)cc(=O)oc2c1	?	3.2µM	1.8µM	0.79µM	0.85µM	–
CN(C(=O)c1ccc(=O)n(Cc2ccc(Cl)cc2)c1)c1ccccc1	–	–	–	–	–	–
Cc1nnc(SCC(=O)c2ccc(Cl)cc2)n(N)c1=O	5µM	0.79µM	–	1µM	–	–
O=C(O)c1cccc(NC(=S)NC(=O)c2cccc(OCc3ccccc3)c2)c1	·	–	–	?	19µM	·
CCC(CC)C(=O)Nc1nnc(SCc2cc(=O)c3ccccc3[nH]2)s1	·	·	·	·	–	·
CCCC(=O)Nc1nnc(S(=O)(=O)N2CCCC2)s1	·	–	–	–	–	·
Cc1cccc(OCC(=O)Nc2ccc3nc(SCc4ccccc4)sc3c2)c1	·	·	·	·	–	·
CCOc1ccc(C(=O)CCC(=O)N(CC)CC(=O)NCc2ccc(Cl)cc2)cc1	·	–	–	–	–	·
CCSC1=N/C(=C\c2ccc(C(=O)O)cc2)C(=O)S1	–	–	–	–	9.5µM	–
COC(=O)[C@]1(C)N[C@H](CN(C)C(=O)C2CCCCC2)[C@@H]2C(=O)N(Cc3ccccc3)C(=O)[C@@H]21	·	·	–	·	·	·
CCCn1nc(NC(=O)c2cccs2)c2cc3ccccc3nc21	–	–	–	–	?	–
Cc1ccc2cc(CCNC(=O)c3ccc(C)c([N+](=O)[O-])c3)c(=O)[nH]c2c1	–	–	–	–	–	–
c1ccc(CSc2ccc(-c3ccccn3)nn2)cc1	0.79µM	0.79µM	2.3µM	2.2µM	4.8µM	–
O=C(NNS(=O)(=O)c1ccccc1F)c1cc(-c2ccccc2)n[nH]1	·	–	–	–	–	·
O=C(Nc1ccc(Br)cc1)c1ccccc1Br	·	1.41µM	?	3.16µM	10.7µM	·
CCOC(=O)C1=C(COC(=O)/C=C/c2ccc(SC)cc2)NC(=O)NC1C (stereo not drawn)	·	–	–	–	–	·
CCn1c(COc2ccccc2C)nc2ccccc21	?	–	?	–	10.7µM	–
Cc1ccc(C)c(S(=O)(=O)c2nnn3c2nc(Nc2ccc(F)c(Cl)c2)c2sccc23)c1	·	·	·	·	–	·
CC(C)c1cc(C(=O)NCc2ccco2)no1	?	–	15µM	?	–	–
SMILES	SMN2 splice enh	NPC1 promoter act	ELG1 genotoxic	Rab9 prom act	FLuc counter	Luc counter
CC1CCc2c(sc3nnn(Cc4ccccc4)c(=O)c23)C1 (stereo not drawn)	–	·	·	·	–	·
CCCCC(=O)Nc1cccc(-c2nnc(-c3ccccc3)o2)c1	?	–	–	–	?	–
CSc1nc(-c2ccc(Cl)cc2)nn1S(=O)(=O)c1ccc(Cl)cc1	11µM	–	?	3.5µM	–	–
O=C(NC1=NCCS1)c1sc2cc(F)ccc2c1Cl	7.1µM	5µM	?	2.2µM	2.4µM	–
O=C(NCCOc1ccccc1)C1CCCCC1	20µM	?	?	3.2µM	?	–
COc1ccc(C)c2sc(N(Cc3cccnc3)C(C)=O)nc12	·	·	·	·	–	·
CN1/C(=C\C=C2/SC(=S)NC2=O)C(C)(C)c2ccccc21	·	–	–	–	?	–
CCOC(=O)/C(C#N)=C\c1ccc(N2CCN(C)CC2)cc1	–	–	–	–	12µM	–
COC(=O)Cn1cc(/C=C/c2cc[n+](C)cc2)c2ccccc21	·	–	–	–	–	·
CCc1ccccc1NC(=O)C1COc2ccccc2C1 (stereo not drawn)	·	·	·	·	–	·
Cc1nc(C)c(C(=O)N2CCCC(C(=O)c3ccc(Cl)cc3C)C2)s1 (stereo not drawn)	·	–	–	–	–	·
O=C(COc1cccc2cccnc12)Nc1nccs1	?	?	?	4µM	12µM	–
O=C(NCc1cccc(F)c1)C1=Cc2cc(Br)ccc2OC1	·	·	·	·	–	·
CCOCCOc1cccc(C(=O)NC(C)c2ccc3ccccc3c2)c1 (stereo not drawn)	·	–	–	–	–	·
Oc1ccc(Cl)cc1N=Nc1ccccc1	·	–	–	–	13.5µM	·
CCOc1c2ccc(C(=O)NCc3ccc(C)cc3)cc2nn1CC	13µM	–	–	–	–	–
Cc1ccc(/C=N/NC(=O)c2ccc(-n3cccc3)cc2)o1	·	–	–	–	–	·
O=C(Nc1ccc2nsnc2c1)c1ccc2c(c1)OCO2	5.6µM	0.63µM	1.2µM	0.45µM	1.3µM	–
Cc1ccc(OCCC(=O)N(CC(=O)Nc2ccccc2C(F)(F)F)Cc2ccco2)cc1	·	–	–	–	–	·
Cc1ccc(C(=O)Nc2cnc3ccccn3c2=O)cc1	11µM	2.2µM	4.6µM	1.6µM	17µM	?
O=C(NCc1ccc(Cl)cc1)c1ccc2c(c1)N(Cc1ccccc1F)C(=O)c1ccccc1S2=O (stereo not drawn)	–	·	·	·	–	·
O=C(COc1ccc2oc(-c3ccccc3)cc(=O)c2c1)NCc1ccco1	–	–	–	?	2.4µM	–
O=C(Nc1cccc(Cl)c1)Nc1ccccc1C(=O)NCc1ccco1	–	–	–	–	19µM	–
Cc1ccc(OCC(=O)Nc2nnc(S(=O)(=O)N3CCCCCC3)s2)cc1	·	–	–	–	9.53µM!	·
CC(=O)CCC1CC(c2ccc(Cl)cc2)=NO1 (stereo not drawn)	·	1.1µM	?	1.4µM	7.6µM	·
Cc1ccc(C(C)n2cc(C(=O)NCc3ccccn3)nn2)cc1 (stereo not drawn)	–	–	–	–	–	–
CC(C)(C)C(=O)N1CCc2cc(-c3csc(N)n3)ccc21	?	0.355µM	?	0.0891µM	0.239µM	–
CC(C)(C)C(=O)COc1ccccc1[N+](=O)[O-]	–	–	–	–	–	–
O=c1[nH]c(=S)[nH]c2c1CN(Cc1ccc(F)cc1)CC2	·	–	–[9.26 µM]	–	–	·

Screens: PubChem BioAssay, National Center for Advancing Translational Sciences (NCATS)
